{"source": "the supplement of paper PMC8728848", "test_in_all_cases": "glycan array binding signal (z-score within array); higher = stronger binding", "conditions_in_all_cases": "glycan notation: IUPAC condensed, linker removed", "key": {"Fuc(a1-2)Gal(b1-4)Glc": {"target": "Fuc(a1-2)Gal(b1-4)Glc", "outline": "(§1)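 Columns mapping to the same glycan were averaged after glycan names were converted to IUPAC-condensed notation. The data come from 3228 arrays in the Consortium for Functional Glycomics database, limited to those with an available protein sequence. Binding is reported as a within-array Z-score averaged across arrays of one protein sequence and across linkers.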"}, "[1]": {"target": "Fuc(a1-2)[Gal(a1-3)]Gal(b1-4)Glc", "outline": "as §1"}, "Fuc(a1-3)GlcNAc": {"target": "Fuc(a1-3)GlcNAc", "outline": "as §1"}, "[2]": {"target": "Fuc(a1-3)[Gal3S(b1-4)]GlcNAc", "outline": "as §1"}, "Gal(a1-4)Gal(b1-4)Glc": {"target": "Gal(a1-4)Gal(b1-4)Glc", "outline": "as §1"}, "Gal(b1-3)Gal(b1-4)GlcNAc": {"target": "Gal(b1-3)Gal(b1-4)GlcNAc", "outline": "as §1"}, "[3]": {"target": "Gal(b1-3)GlcNAc(b1-2)Man(a1-3)[Gal(b1-3)GlcNAc(b1-2)Man(a1-6)]Man(b1-4)GlcNAc(b1-4)GlcNAc", "outline": "as §1"}, "[4]": {"target": "Gal(b1-4)GalNAc(b1-3)[Fuc(a1-2)]Gal(b1-4)GlcNAc", "outline": "as §1"}, "[5]": {"target": "Gal(b1-4)GlcNAc(b1-2)Man(a1-3)[Gal(b1-4)GlcNAc(b1-2)Man(a1-6)]Man(b1-4)GlcNAc(b1-4)GlcNAc", "outline": "as §1"}, "Gal3S(b1-4)GlcNAc": {"target": "Gal3S(b1-4)GlcNAc", "outline": "as §1"}, "Gal3S4S(b1-4)GlcNAc": {"target": "Gal3S4S(b1-4)GlcNAc", "outline": "as §1"}, "Glc(a1-6)Glc(a1-6)Glc": {"target": "Glc(a1-6)Glc(a1-6)Glc", "outline": "as §1"}, "GlcA(b1-3)GlcNAc": {"target": "GlcA(b1-3)GlcNAc", "outline": "as §1"}, "[6]": {"target": "GlcNAc(b1-3)[GlcNAc(b1-6)]Gal(b1-4)GlcNAc", "outline": "as §1"}, "[7]": {"target": "GlcNAc(b1-3)[GlcNAc(b1-6)]GalNAc", "outline": "as §1"}, "[8]": {"target": "GlcNAc(b1-4)Gal(b1-4)GlcNAc", "outline": "as §1"}, "Kdn(a2-3)Gal(b1-4)GlcNAc": {"target": "Kdn(a2-3)Gal(b1-4)GlcNAc", "outline": "as §1"}, "[9]": {"target": "Man(a1-2)Man(a1-2)Man(a1-6)[Man(a1-3)]Man", "outline": "as §1"}, "[10]": {"target": "Man(a1-2)Man(a1-6)[Man(a1-3)]Man(a1-6)[Man(a1-2)Man(a1-2)Man(a1-3)]Man", "outline": "as §1"}, "[11]": {"target": "Neu5Ac(a2-3)Gal(b1-3)GlcNAc(b1-3)Gal(b1-3)GlcNAc", "outline": "as §1"}, "[12]": {"target": "Neu5Ac(a2-3)Gal(b1-4)GlcNAc(b1-3)Gal(b1-4)GlcNAc(b1-3)Gal(b1-4)GlcNAc", "outline": "as §1"}, "[13]": {"target": "Neu5Ac(a2-3)Gal(b1-4)GlcNAc(b1-3)Gal(b1-4)[Fuc(a1-3)]GlcNAc", "outline": "as §1"}, "[14]": {"target": "Neu5Ac(a2-3)Gal(b1-4)[Fuc(a1-3)]GlcNAc", "outline": "as §1"}, "[15]": {"target": "Neu5Ac(a2-3)Gal6S(b1-4)[Fuc(a1-3)]GlcNAc", "outline": "as §1"}, "[16]": {"target": "Neu5Ac(a2-6)Gal(b1-4)GlcNAc(b1-2)Man(a1-3)[Gal(b1-4)GlcNAc(b1-2)Man(a1-6)]Man(b1-4)GlcNAc(b1-4)GlcNAc", "outline": "as §1"}, "[17]": {"target": "Neu5Ac(a2-6)Gal(b1-4)GlcNAc(b1-2)Man(a1-3)[Neu5Ac(a2-6)Gal(b1-4)GlcNAc(b1-2)Man(a1-6)]Man(b1-4)GlcNAc(b1-4)GlcNAc", "outline": "as §1"}, "[18]": {"target": "Neu5Ac(a2-6)Gal(b1-4)GlcNAc(b1-3)Gal(b1-4)[Fuc(a1-3)]GlcNAc(b1-3)Gal(b1-4)[Fuc(a1-3)]GlcNAc", "outline": "as §1"}, "[19]": {"target": "Neu5Gc(a2-3)Gal(b1-3)[Fuc(a1-4)]GlcNAc", "outline": "as §1"}}, "note": "The entries come from a sample that favours the strongest signals as a whole.", "data": [{"binder": "BDCA2 ex-domain (Homo sapiens) (protein) MASHHHHHHIEGRGLNDIFEAQKIEWHESLVPRGSCPTPWTSFQSSCYFISTGMQSWTKSQKNCSVMGADLVVINTREEQDFIIQNLKRNSSYFLGLSDPGGRRHWQWVDQTPYNENVTFWHSGEPNNLDERCAIINFRSSEEWGWNDIHCHVPQKSICKMKKIY", "values": [{"measurement": "glycan array binding signal (z-score)", "setting": "Fuc(a1-2)Gal(b1-4)Glc", "value": -0.318}, {"measurement": "glycan array binding signal (z-score)", "setting": "[1]", "value": -0.022}, {"measurement": "glycan array binding signal (z-score)", "setting": "Fuc(a1-3)GlcNAc", "value": -0.3}, {"measurement": "glycan array binding signal (z-score)", "setting": "[2]", "value": -0.204}, {"measurement": "glycan array binding signal (z-score)", "setting": "Gal(a1-4)Gal(b1-4)Glc", "value": 0.336}, {"measurement": "glycan array binding signal (z-score)", "setting": "Gal(b1-3)Gal(b1-4)GlcNAc", "value": -0.245}, {"measurement": "glycan array binding signal (z-score)", "setting": "[3]", "value": 8.6}, {"measurement": "glycan array binding signal (z-score)", "setting": "[4]", "value": -0.375}, {"measurement": "glycan array binding signal (z-score)", "setting": "[5]", "value": 13.2}, {"measurement": "glycan array binding signal (z-score)", "setting": "Gal3S(b1-4)GlcNAc", "value": -0.181}, {"measurement": "glycan array binding signal (z-score)", "setting": "Gal3S4S(b1-4)GlcNAc", "value": 1.81}, {"measurement": "glycan array binding signal (z-score)", "setting": "Glc(a1-6)Glc(a1-6)Glc", "value": -0.187}, {"measurement": "glycan array binding signal (z-score)", "setting": "GlcA(b1-3)GlcNAc", "value": -0.1}, {"measurement": "glycan array binding signal (z-score)", "setting": "[6]", "value": -0.208}, {"measurement": "glycan array binding signal (z-score)", "setting": "[7]", "value": -0.347}, {"measurement": "glycan array binding signal (z-score)", "setting": "[8]", "value": 0.139}, {"measurement": "glycan array binding signal (z-score)", "setting": "Kdn(a2-3)Gal(b1-4)GlcNAc", "value": 0.619}, {"measurement": "glycan array binding signal (z-score)", "setting": "[9]", "value": -0.128}, {"measurement": "glycan array binding signal (z-score)", "setting": "[10]", "value": -0.559}, {"measurement": "glycan array binding signal (z-score)", "setting": "[11]", "value": -0.143}, {"measurement": "glycan array binding signal (z-score)", "setting": "[12]", "value": 1.33}, {"measurement": "glycan array binding signal (z-score)", "setting": "[13]", "value": 0.601}, {"measurement": "glycan array binding signal (z-score)", "setting": "[14]", "value": -0.385}, {"measurement": "glycan array binding signal (z-score)", "setting": "[15]", "value": -0.35}, {"measurement": "glycan array binding signal (z-score)", "setting": "[16]", "value": 2.93}, {"measurement": "glycan array binding signal (z-score)", "setting": "[17]", "value": -0.101}, {"measurement": "glycan array binding signal (z-score)", "setting": "[18]", "value": 0.319}, {"measurement": "glycan array binding signal (z-score)", "setting": "[19]", "value": -0.317}]}]}
